Among all 220,000 compounds or so, about 910 (0.41%) were called active.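 How the source made its calls: active means primary inhibition above the hit cutoff, then over 50% inhibition at one or more dose response concentrations (cut at about 23% in these data, passing the limit was not always enough); inconclusive means conflicting primary data, or primary hits not chosen for dose response; inactive means low primary inhibition, or under 50% at every dose.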 For the sample, actives were picked, then their nearest neighbours and some compounds at random. Results with a measured potency or affinity are listed apart.
Each compound was assayed against Aminopeptidase N (Plasmodium falciparum (isolate 3D7)) (UniProt O96935) (assay: P. falciparum M1AAP inhibitors, biochemical, fluorogenic H-Leu-NHMec substrate, 1536-well (AID 1445;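 further: plate controls were DMSO full reaction for no effect and no enzyme background for full effect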)). Settings: recombinant M1AAP, H-Leu-NHMec fluorogenic kinetic assay; at 30 µM, active compounds read high unless noted.
Sequence of Aminopeptidase N (Plasmodium falciparum (isolate 3D7)) (O96935 whole entry, looked up): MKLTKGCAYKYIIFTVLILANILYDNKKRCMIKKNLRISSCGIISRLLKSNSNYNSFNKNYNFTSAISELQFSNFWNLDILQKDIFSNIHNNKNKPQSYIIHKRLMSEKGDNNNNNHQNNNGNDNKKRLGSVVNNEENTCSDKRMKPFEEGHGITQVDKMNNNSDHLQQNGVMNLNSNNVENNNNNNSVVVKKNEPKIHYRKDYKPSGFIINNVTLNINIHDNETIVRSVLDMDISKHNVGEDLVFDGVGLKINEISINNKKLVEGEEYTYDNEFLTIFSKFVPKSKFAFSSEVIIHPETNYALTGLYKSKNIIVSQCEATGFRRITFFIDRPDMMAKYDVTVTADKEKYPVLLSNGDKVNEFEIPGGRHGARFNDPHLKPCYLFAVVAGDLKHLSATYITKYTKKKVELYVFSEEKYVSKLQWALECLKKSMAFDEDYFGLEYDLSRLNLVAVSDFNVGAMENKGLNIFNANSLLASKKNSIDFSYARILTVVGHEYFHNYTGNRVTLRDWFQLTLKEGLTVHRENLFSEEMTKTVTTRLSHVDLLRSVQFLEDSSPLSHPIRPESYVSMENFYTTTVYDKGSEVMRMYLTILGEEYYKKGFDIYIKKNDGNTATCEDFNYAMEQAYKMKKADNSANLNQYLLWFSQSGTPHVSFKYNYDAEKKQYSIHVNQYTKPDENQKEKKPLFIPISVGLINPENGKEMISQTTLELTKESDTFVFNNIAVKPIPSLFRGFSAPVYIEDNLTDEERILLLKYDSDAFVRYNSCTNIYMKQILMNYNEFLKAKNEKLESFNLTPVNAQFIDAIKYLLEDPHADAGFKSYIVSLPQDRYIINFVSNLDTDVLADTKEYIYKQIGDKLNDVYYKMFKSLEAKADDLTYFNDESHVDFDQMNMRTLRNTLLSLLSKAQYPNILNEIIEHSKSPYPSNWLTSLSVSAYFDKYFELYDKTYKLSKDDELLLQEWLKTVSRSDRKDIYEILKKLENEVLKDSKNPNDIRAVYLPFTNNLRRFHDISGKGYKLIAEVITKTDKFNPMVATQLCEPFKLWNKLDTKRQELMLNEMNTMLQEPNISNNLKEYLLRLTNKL
For `COc1cc(/C=N/Nc2nc(Nc3ccc(C)cc3)nc(-n3nc(C)cc3C)n2)cc(OC)c1OC`, the inhibition was 0.21% (inactive). For `C1CCN(c2nc3nonc3nc2NCC2CCOCC2)CC1`, the inhibition was 7.54% (inactive). With `CCOC(=O)c1cc(-c2csc(-c3cccc(Cl)c3)n2)on1` the inhibition was -3.06% (inactive). With `Cc1ccc(-n2c(SCC(=O)NCC3CCCO3)nc3c(c2=O)SCC3)cc1` (stereo not drawn) the inhibition was 4.19% (inactive). With `COc1cc(O)c(C(CC(=O)N2CCN(c3ccccc3)CC2)c2ccc(N(C)C)cc2)c(OC)c1` (stereo not drawn) the inhibition was 0.72% (inactive). `O=C1/C(=C/Nc2cccc([N+](=O)[O-])c2)CCc2ccccc21` was tested, and the inhibition was 9.22% (inactive). For `Clc1cccc(NC2=NCCC2)c1`, the inhibition was 0.77% (inactive). In the case of `COc1cccc(C2=NOC(C(=O)NCCCn3ccnc3)C2)c1` (stereo not drawn), the inhibition is reported as 2.65% (inactive). In the case of `CCC1=NN2C(=N)/C(=C\c3ccc(SCc4ccco4)o3)C(=O)N=C2S1`, the inhibition is reported as 7.98% (inactive). In the case of `CN(C)CC(C)(C)CNC(=S)Nc1ccc(S(=O)(=O)N2CCOCC2)cc1`, the inhibition is reported as 2.96% (inactive). In the case of `Cc1nc2cc(NC(=O)c3ccc(N4C(=O)CCC4=O)cc3)ccc2s1`, the inhibition is reported as -5.53% (inactive). With `S=C(NC1CC1)N1CCN(c2ccc(Cl)cc2)CC1` the inhibition was -2.34% (inactive). In the case of `O=C(O)c1cccc(S(=O)(=O)Nc2ccccc2Cl)c1`, the inhibition is reported as 0.86% (inactive). For `Cn1c(C(=O)NC2CCCCC2)cc2c(=O)n(C)c3ccccc3c21`, the inhibition was -0.49% (inactive). In the case of `CCCCC1NC(C(=O)O)CS1` (stereo not drawn), the inhibition is reported as -4.57% (inactive). For `Cc1cccc(NC(=O)CCCN2C(=O)c3ccccc3C2=O)n1`, the inhibition was -6.68% (inactive). For `CC1(C)N=C(N)N=C(N)N1c1ccc(OCCCOc2ccccc2)c(Cl)c1`, the inhibition was -0.74% (inactive). In the case of `CC1=NN(c2nc(-c3ccc(C)cc3)cs2)C(=O)C1N=Nc1ccc2ccccc2c1` (stereo not drawn), the inhibition is reported as -4.56% (inactive). With `Cc1ccc(N2C(=O)/C(=C\c3ccco3)SC2=S)cc1` the inhibition was 2.77% (inactive). In the case of `CCOC(=O)C1=C(O)/C(=C/c2ccc(OCC(=O)O)c(OC)c2)SC1=Nc1ccc(OCC)cc1`, the inhibition is reported as 13.2% (inactive). In the case of `CC(C)Oc1ccc(C(CC(=O)O)NC(=O)C2CCCCC2)cc1` (stereo not drawn), the inhibition is reported as -1.13% (inactive). For `CC1(C)Oc2ccc3ccc(=O)oc3c2-c2cn[nH]c21`, the inhibition was 26.5% (active). For `CSc1ncccc1C(=O)OCC(=O)N(C)C`, the inhibition was 7.72% (inactive). For `CC(C)=CC(=O)NCCc1ccccc1`, the inhibition was 0.11% (inactive). With `NS(=O)(=O)c1ccc(-c2ccc(/C=N/NC(=O)c3ccccc3O)o2)cc1` the inhibition was 11.7% (inactive). For `COc1cccc(/C=N\NC(=O)c2sc(N)nc2C)c1OC`, the inhibition was 24.5% (active). With `CCn1c(SCC(=O)Nc2nc3ccccc3s2)nnc1-c1ccc(Br)cc1` the inhibition was 4.22% (inactive). `CC(C)CC(C(=O)NCc1ccccn1)N1C(=O)c2ccccc2C1=O` (stereo not drawn) was tested, and the inhibition was 13.1% (inactive). For `COc1ccc(NC(=O)CN2C(=O)c3ccccc3Sc3ccc(C(=O)N4CCOCC4)cc32)c(OC)c1`, the inhibition was 9.02% (inactive). For `Cc1cc2cc(C(c3nnnn3Cc3ccco3)N3CCCCC3)c(=O)[nH]c2cc1C` (stereo not drawn), the inhibition was 26.8% (active). In the case of `COc1cccc2[nH]c3c(=O)n(CCCN4CCOCC4)cnc3c12`, the inhibition is reported as 4.76% (inactive). `N#Cc1c(NC(=O)Cn2c(=O)oc3ccccc32)oc(-c2ccccc2)c1-c1ccccc1` was tested, and the inhibition was 4.71% (inactive). `CCC(C)(C)C1CCc2c(sc(NC(=O)c3cccs3)c2C(N)=O)C1` (stereo not drawn) was tested, and the inhibition was -0.66% (inactive). In the case of `CCC(=O)c1cc2c(C)cc(=O)oc2c(C)c1O`, the inhibition is reported as 4.77% (inactive). For `OC1=C(O)c2nc3ccccc3nc21`, the inhibition was -5.83% (inactive). In the case of `COc1ccc(S(=O)(=O)NCCC(C)C)cc1OC`, the inhibition is reported as -0.02% (inactive). For `Cn1c(SCC(=O)N2CCOCC2)nnc1-c1cccc(NC(=O)c2ccccc2F)c1`, the inhibition was 25.4% (active). `Cc1c(C(=O)OCc2ccccc2)[nH]c2c1C(=O)CC(c1ccco1)C2` (stereo not drawn) was tested, and the inhibition was 6.2% (inactive). `NS(=O)(=O)c1ccc(CCNC(=O)CSc2ccc(Cl)cc2)cc1` was tested, and the inhibition was 9.38% (inactive). In the case of `O=S(=O)(NC1CCCC1)c1ccc(S(=O)(=O)N2CCCN(Cc3ccccc3)C2)cc1`, the inhibition is reported as 0.63% (inactive). For `CCOc1ccccc1NC(=O)Nc1cnccn1`, the inhibition was 8.05% (inactive). For `CCOc1ccccc1NC(=O)CSc1nc2nc(-c3cccs3)cc(C(F)(F)F)c2c(=O)[nH]1`, the inhibition was 3.01% (inactive). For `O=C1NC(=S)S/C1=C\c1coc2ccccc2c1=O`, the inhibition was 14.4% (inactive). For `O=C(O)C(Cc1ccccc1)N1C(=O)/C(=C/c2ccccc2)SC1=S` (stereo not drawn), the inhibition was 18.4% (inactive). With `COc1ccc(/C=C/C(=O)NCCSCc2ccco2)cc1` the inhibition was 8.04% (inactive). `Cn1c(CNc2nc3ccccc3n2C)nc2ccccc21` was tested, and the inhibition was -11.6% (inactive). `O=c1cc(-c2ccccc2Cl)oc2c(NS(=O)(=O)c3ccccc3C(F)(F)F)ccc(O)c12` was tested, and the inhibition was 10.4% (inactive). With `COC(=O)c1cn(-c2ccccc2)c(=O)c2ccccc12` the inhibition was 0.56% (inactive). `O=C(Nc1ccc(C(F)(F)F)cc1)c1ccccc1Br` was tested, and the inhibition was -2.21% (inactive). `O=C(CSc1nnc(NC2CCCCC2)s1)Nc1ccc(N2CCOCC2)cc1` was tested, and the inhibition was 0.83% (inactive). With `Cc1ccccc1C(=O)NC1CCN(CC(=O)NCc2ccc(F)cc2)CC1` the inhibition was 3.39% (inactive). In the case of `COc1cc(C)nc(N2CCCC(C(=O)Nc3cccc(Cl)c3Cl)C2)n1` (stereo not drawn), the inhibition is reported as 1.36% (inactive). For `Cc1nn2c(-c3ccccn3)ccnc2c1Br`, the inhibition was 7.82% (inactive). `CCN(CC)C(=O)CSc1nc2ccsc2c(=O)n1CCCC(=O)NCCc1ccc(S(N)(=O)=O)cc1` was tested, and the inhibition was 11.4% (inactive). In the case of `Cc1ccc2nc(N=C(N)N)nc(C)c2c1`, the inhibition is reported as 10.4% (inactive). In the case of `CCOc1ccc(C2c3c(oc4ccccc4c3=O)C(=O)N2CCCN2CCOCC2)cc1` (stereo not drawn), the inhibition is reported as 2.52% (inactive). With `CCN(CC)CCSc1nc2ccc(OC)cc2[nH]1` the inhibition was 1.77% (inactive). For `CCOC(=O)c1c(-c2ccc(F)cc2)csc1NC(=O)c1c(-c2ccccc2)noc1C`, the inhibition was 0.4% (inactive). For `Cc1ccc(C(=O)N/N=C\c2ccc(-c3ccc(Cl)cc3)o2)cn1`, the inhibition was 8.72% (inactive). For `Cc1ccc2oc(=O)n(Cc3ccccc3OC(C)C)c2c1`, the inhibition was 1.91% (inactive). With `O=C(O)CSc1nc(-c2ccccc2)nc2c1oc1ccccc12` the inhibition was 8.15% (inactive). `COc1cc(/C=C2\SC(=S)N(N3CCOCC3)C2=O)ccc1O` was tested, and the inhibition was -11.3% (inactive). `COc1ccc(/C=C(/C#N)C(=O)Nc2ccc(O)cc2)cc1C(=O)O` was tested, and the inhibition was 15.9% (inactive).

Reference: PubChem BioAssay AID1445 (SRMLSC, 2008)
